Measured values as given in PubChem BioAssay (Tox21).
Records with an inconclusive call do not appear. Where a call stands in place of a potency, no number is given. More than one record can exist for a structure, and the calls need not agree. Calls of active or inactive are those of the source. Unless noted, calls follow the shape of the dose curve; as a rule, active = well fitted curve in the direction sought with a large enough effect in the repeat runs; inconclusive = weak or mixed curves; inactive = no such curve, though single readings can be large; an effect the other way counts as inactive or inconclusive.

Legend:
[1] = qHTS assay to identify small molecule antagonists of the thyroid receptor (TR) signaling pathway - cell viability counter screen (AID 743064); also: nearly all actives have a fitted effect of over 50% in size; also: potency is read from the fitted curve at half-maximal effect
Method in brief: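 GH3.TRE-Luc rat pituitary cells carrying a TRE-luciferase reporter were treated with compound plus 1 nM T3 (final) for 23.5 h at 37 °C. Viability was then read in the same wells by CellTiter-Fluor fluorescence after a further 30 min.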

[2] = qHTS assay to identify small molecule antagonists of the thyroid receptor (TR) signaling pathway (AID 743065); also: series mostly up to about 70 µM; nearly all actives have a fitted effect of over 55% in size
Method in brief: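 GH3.TRE-Luc rat pituitary cells (two TREs driving luciferase) were dosed with compound, then stimulated with 1 nM T3 (final) for 23.5 h at 37 C. ONE-Glo luminescence was the read-out, with CellTiter-Fluor fluorescence as the cytotoxicity counter-screen.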

[3] = test system: thyroid hormone receptor (rat, GH3 cells); experiment: qHTS assay to identify small molecule agonists of the thyroid receptor (TR) signaling pathway (AID 743066; calls by dose curve)
[4] = molecular target: Estrogen receptor (Homo sapiens) (UniProt P03372); experiment: qHTS assay to identify small molecule antagonists of the estrogen receptor alpha (ER-alpha) signaling pathway (AID 743069; active = well fitted curve in the direction sought with a large enough effect in the signal ratio in the repeat runs, not every such curve was filed as active; the % refers to the signal ratio)
Method in brief: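 Reporter cells (ER-alpha-bla, HEK293 background) are conditioned overnight in stripped-serum medium (2% charcoal-stripped FBS). Compound and 17beta-estradiol exposure runs 18 hr at 37C, 5% CO2.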

[5] = qHTS assay to identify small molecule antagonists of the estrogen receptor alpha (ER-alpha) signaling pathway - cell viability counter screen (AID 743074; calls by dose curve;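 also: HEK293 cells carrying ER-alpha-UAS-bla reporter stimulated with 17beta-estradiol; nearly all actives have a fitted effect of over 45% in size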)
[6] = molecular target: Estrogen receptor (Homo sapiens) (UniProt P03372); experiment: qHTS assay to identify small molecule agonists of the estrogen receptor alpha (ER-alpha) signaling pathway (AID 743075; calls by dose curve;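 also: HEK293 GripTite cells with ER-alpha and UAS-driven beta-lactamase reporter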; also: potency is read from the fitted curve at half-maximal effect)
[7] = molecular target: Estrogen receptor (Homo sapiens) (UniProt P03372); experiment: qHTS assay to identify small molecule agonists of the estrogen receptor alpha (ER-alpha) signaling pathway using the BG1 cell line (AID 743079); also: nearly all actives have a fitted effect of over 20% in size; also: potency is read from the fitted curve at half-maximal effect
[8] = qHTS assay to identify small molecule antagonists of the estrogen receptor alpha (ER-alpha) signaling pathway using the BG1 cell line (AID 743080; calls by dose curve;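 also: BG1 cells stimulated with 17beta-estradiol alongside compound; series mostly up to about 70 µM; nearly all actives have a fitted effect of over 25% in size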)
Method in brief: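 After 5 days in phenol-red-free 10% charcoal-stripped FBS medium, BG1-Luc-4E2 cells were seeded, left 24 h at 37 C, co-treated with compounds and 17beta-estradiol for 21.5 h, then assayed for viability and luciferase.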

[9] = qHTS assay to identify small molecule antagonists of the estrogen receptor alpha (ER-alpha) signaling pathway using the BG1 cell line - cell viability counter screen (AID 743081);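 also: compound given together with 17beta-estradiol as the ER stimulus; nearly all actives have a fitted effect of over 45% in size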; also: potency is read from the fitted curve at half-maximal effect
Aromatase (Homo sapiens) = Aromatase (Homo sapiens) (UniProt P11511); experiment: qHTS assay to identify aromatase inhibitors (AID 743083); also: series mostly up to about 70 µM; nearly all actives have a fitted effect of over 55% in size
Aromatase (Homo sapiens), sequence (P11511 whole entry, looked up): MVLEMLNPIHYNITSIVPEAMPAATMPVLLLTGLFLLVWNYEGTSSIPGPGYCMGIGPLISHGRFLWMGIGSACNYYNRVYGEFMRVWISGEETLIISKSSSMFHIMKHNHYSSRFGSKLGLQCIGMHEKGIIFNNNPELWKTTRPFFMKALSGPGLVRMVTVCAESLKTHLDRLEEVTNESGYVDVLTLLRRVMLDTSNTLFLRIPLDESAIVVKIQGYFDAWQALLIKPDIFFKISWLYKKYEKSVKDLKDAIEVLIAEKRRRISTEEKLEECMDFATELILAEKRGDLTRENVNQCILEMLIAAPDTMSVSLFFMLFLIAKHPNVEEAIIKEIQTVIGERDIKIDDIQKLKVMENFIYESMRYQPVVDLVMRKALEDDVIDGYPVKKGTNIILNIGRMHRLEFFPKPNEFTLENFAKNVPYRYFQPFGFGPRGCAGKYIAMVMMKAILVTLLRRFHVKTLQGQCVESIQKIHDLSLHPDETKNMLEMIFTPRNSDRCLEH

Estrogen receptor (Homo sapiens), sequence (P03372 whole entry, looked up): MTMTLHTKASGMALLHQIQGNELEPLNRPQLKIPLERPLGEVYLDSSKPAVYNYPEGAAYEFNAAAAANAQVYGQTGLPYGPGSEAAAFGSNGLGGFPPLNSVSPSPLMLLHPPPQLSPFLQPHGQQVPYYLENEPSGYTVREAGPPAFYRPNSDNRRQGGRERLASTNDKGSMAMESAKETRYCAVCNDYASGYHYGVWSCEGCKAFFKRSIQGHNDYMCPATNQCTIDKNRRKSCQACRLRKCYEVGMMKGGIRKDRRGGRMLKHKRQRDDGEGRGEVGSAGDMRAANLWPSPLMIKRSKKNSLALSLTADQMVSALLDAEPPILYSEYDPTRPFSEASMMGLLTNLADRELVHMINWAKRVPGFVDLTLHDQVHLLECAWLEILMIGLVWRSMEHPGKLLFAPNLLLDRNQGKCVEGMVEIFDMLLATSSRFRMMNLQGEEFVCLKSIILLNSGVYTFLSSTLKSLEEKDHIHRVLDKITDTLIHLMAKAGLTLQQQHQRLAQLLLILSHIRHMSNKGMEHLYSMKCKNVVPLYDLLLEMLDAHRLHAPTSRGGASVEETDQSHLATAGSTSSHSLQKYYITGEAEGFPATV

SMILES | Potency [1] | Potency [2] | outcome [3] | outcome [4] | outcome [5] | Potency [6] | Potency [7] | outcome [8] | Potency [9] | outcome (Aromatase (Homo sapiens)) | activity change, negative = cytotoxic [1] | activity, negative = inhibition [2] | activity, negative = inhibition (Aromatase (Homo sapiens))
Cc1ccccc1C(N)=O | inactive | inactive | inactive | inactive | inactive | inactive | inactive | inactive | inactive | inactive | – | – | –
OC[C@H]1O[C@@H](O[C@@H]2[C@@H](CO)O[C@](O)(CO)[C@H]2O)[C@H](O)[C@@H](O)[C@H]1O | inactive | inactive | inactive | inactive | inactive | inactive | inactive | inactive | inactive | inactive | – | – | –
C[C@H]1[C@@H](c2ccccc2)NC(=O)N1C | inactive | inactive | inactive | inactive | inactive | inactive | inactive | inactive | inactive | inactive | – | – | –
CN(C)C(C)(C)CO | inactive | inactive | inactive | inactive | inactive | inactive | 77 µM (active) | inactive | inactive | inactive | – | – | –
CC(C)Nc1ccccc1 | inactive | inactive | inactive | inactive | inactive | inactive | inactive | inactive | inactive | inactive | – | – | –
CC(S)C(C)S (centres undefined) | inactive | inactive | inactive | inactive | inactive | inactive | inactive | inactive | inactive | inactive | – | – | –
CCC(=O)c1c(O)cc(O)cc1O | inactive | inactive | inactive | inactive | inactive | inactive | inactive | inactive | inactive | inactive | – | – | –
O=S(=O)(O)c1ccc2c(N=Nc3ccc(S(=O)(=O)O)c4ccccc34)c(O)c(S(=O)(=O)O)cc2c1 | 21.1 µM (active) | – | inactive | – | inactive | – | – | – | 9.44 µM (active) | – | -5.75% [at 8.44 µM] (inactive) | -4.92% [at 8.44 µM] (inactive) | -13.1% [at 8.47 µM] (inactive)
CCC(C)C(=O)OCCc1ccccc1 (centres undefined) | inactive | inactive | inactive | inactive | inactive | inactive | inactive | inactive | inactive | inactive | – | – | –
Cc1cc(C)c(C(=O)O)c(C)c1 | inactive | inactive | inactive | inactive | inactive | inactive | inactive | inactive | inactive | inactive | – | – | –
CC(=O)CCc1ccc(OC(C)=O)cc1 | inactive | inactive | inactive | inactive | inactive | inactive | inactive | inactive | inactive | inactive | – | – | –
Nc1nnnn1-c1ccccc1 | inactive | inactive | inactive | inactive | inactive | inactive | inactive | inactive | inactive | inactive | – | – | –
CCO[Si](CC)(OCC)OCC | inactive | inactive | inactive | inactive | inactive | inactive | inactive | inactive | inactive | inactive | – | – | –
CC/C=C\CCOC(=O)c1ccccc1O | inactive | inactive | inactive | inactive | inactive | inactive | inactive | inactive | inactive | inactive | – | – | –
NCCOCCN | inactive | inactive | inactive | inactive | inactive | inactive | inactive | inactive | inactive | inactive | – | – | –
COc1nc(N)nc2nc[nH]c12 | inactive | inactive | inactive | inactive | inactive | inactive | inactive | inactive | inactive | inactive | – | – | –
CC1=C(C(=O)O)N2C(=O)[C@@H](NC(=O)[C@H](N)c3ccccc3)[C@H]2SC1 | inactive | inactive | inactive | inactive | inactive | inactive | inactive | inactive | inactive | – | – | – | –
CC1CC(=O)CC(C)(C)C1 (centres undefined) | inactive | inactive | inactive | inactive | inactive | inactive | inactive | inactive | inactive | inactive | – | – | –
CCCCOC(=O)C(C)O (centres undefined) | inactive | inactive | inactive | inactive | inactive | inactive | inactive | inactive | inactive | inactive | – | – | –
O=C(O)CNC(=O)CNC(=O)CNC(=O)CSC(=O)c1ccccc1 | inactive | inactive | inactive | inactive | inactive | inactive | inactive | inactive | inactive | inactive | – | – | –
CCOC(=O)CC1(C)OCC(C)O1 (centres undefined) | inactive | inactive | inactive | inactive | inactive | inactive | inactive | inactive | inactive | inactive | – | – | –
CCCCOCC(C)O (centres undefined) | inactive | inactive | inactive | inactive | inactive | inactive | inactive | inactive | inactive | inactive | – | – | –
CO[C@@]1(NC(=O)Cc2cccs2)C(=O)N2C(C(=O)O)=C(COC(N)=O)CS[C@@H]21 | inactive | inactive | inactive | inactive | inactive | inactive | inactive | inactive | inactive | inactive | – | – | –
COC(=O)c1ccccc1C(=O)O | inactive | inactive | inactive | inactive | inactive | inactive | inactive | inactive | inactive | inactive | – | – | –
CC1OCCC1=O (centres undefined) | inactive | inactive | inactive | inactive | inactive | inactive | inactive | inactive | inactive | inactive | – | – | –
COC(=O)/C=C\C(=O)O | inactive | inactive | inactive | inactive | inactive | inactive | inactive | inactive | inactive | inactive | – | – | –

SMILES | Potency [1] | Potency [2] | outcome [3] | outcome [4] | outcome [5] | Potency [6] | Potency [7] | outcome [8] | Potency [9] | outcome (Aromatase (Homo sapiens)) | activity change, negative = cytotoxic [1] | activity, negative = inhibition [2] | activity, negative = inhibition (Aromatase (Homo sapiens))
CCCCCCCCCCCCCCC(=O)NC(CO)CCCCCCCCCCCCCC (centres undefined) | inactive | inactive | inactive | inactive | inactive | inactive | inactive | inactive | inactive | inactive | – | – | –
O=C(Cn1ccnc1[N+](=O)[O-])NCc1ccccc1 | inactive | inactive | inactive | inactive | inactive | inactive | inactive | inactive | inactive | inactive | – | – | –
CCOc1cccc(N)c1 | inactive | inactive | inactive | inactive | inactive | inactive | inactive | inactive | inactive | inactive | – | – | –
CCCC(CC)c1ccccc1 (centres undefined) | inactive | inactive | inactive | inactive | inactive | inactive | inactive | inactive | inactive | inactive | – | – | –
COP(=O)(O)OP(=O)(O)OC | inactive | inactive | inactive | inactive | inactive | inactive | inactive | inactive | inactive | inactive | – | – | –
CCC(C)C(C)=O (centres undefined) | inactive | inactive | inactive | inactive | inactive | inactive | 67 µM (active) | inactive | inactive | inactive | – | – | –
CCC[C@@H]1C[C@@H](C(=O)N[C@@H]([C@H]2O[C@H](SC)[C@H](O)[C@@H](O)[C@H]2O)[C@@H](C)O)N(C)C1 | inactive | inactive | inactive | inactive | inactive | inactive | inactive | inactive | inactive | inactive | – | – | –
CCCCCCCCCCCCCCCCCCOCCO | inactive | inactive | inactive | inactive | inactive | inactive | inactive | inactive | inactive | inactive | – | – | –
C[C@]12CCC(=O)C=C1CC[C@H]1[C@@H]3CC[C@](O)(C(=O)CO)[C@@]3(C)C[C@H](O)[C@@]12F | inactive | inactive | inactive | – | inactive | inactive | 4.73 µM (active) and inactive | – | inactive | inactive | – | – | –
CC(=O)CCC1=C(C)CCCC1(C)C | inactive | inactive | inactive | – | inactive | – | inactive | inactive | inactive | inactive | – | – | –
COC(C)(OC)OC | inactive | inactive | inactive | inactive | – | inactive | inactive | inactive | inactive | inactive | – | – | –
O=C(O)c1cc2ccccc2nc1C(=O)O | inactive | inactive | inactive | inactive | inactive | inactive | – | inactive | inactive | inactive | – | – | –
CC(C)OC(=O)CCC(=O)OC(C)C | inactive | inactive | inactive | – | inactive | – | – | – | inactive | inactive | – | – | –
ONc1ccccc1 | inactive | inactive | inactive | inactive | inactive | inactive | 60.5 µM (active) | – | inactive | inactive | – | – | –
Cc1ccc(C(C)NC(=O)[C@@H](NC(=O)OC(C)C)C(C)C)cc1 (some centres undefined) | inactive | inactive | inactive | – | inactive | – | – | – | inactive | inactive | – | – | –
CCCc1ccc(O)cc1 | inactive | inactive | inactive | inactive | inactive | inactive | – | inactive | inactive | inactive | – | – | –
CN1C[C@@H]2C[C@H]1CN2c1cc2c(cc1F)c(=O)c(C(=O)O)cn2C1CC1 | inactive | inactive | inactive | – | inactive | inactive | inactive | inactive | inactive | inactive | – | – | –
CCCCCCC1(C)CCC(=O)O1 (centres undefined) | inactive | inactive | inactive | inactive | – | inactive | inactive | inactive | inactive | inactive | – | – | –
CCCCOCCOC(=O)COc1ccc(Cl)cc1Cl | inactive | inactive | inactive | inactive | inactive | inactive | – | inactive | inactive | inactive | – | – | –
C=CCSSCCC | inactive | inactive | inactive | – | inactive | inactive | inactive | inactive | inactive | inactive | – | – | –
O=C(O)CONC(=O)c1ccccc1 | inactive | inactive | inactive | – | inactive | – | – | – | inactive | – | – | – | –
O=C(CCCCC(=O)Nc1c(I)cc(I)c(C(=O)O)c1I)Nc1c(I)cc(I)c(C(=O)O)c1I | inactive | inactive | inactive | inactive | inactive | inactive | inactive | inactive | – | inactive | – | – | –
Cc1c(N)cccc1Cl | inactive | inactive | inactive | inactive | – | inactive | – | inactive | inactive | inactive | – | – | –
CC1(C)O[C@H]2CC(=O)OC[C@]23[C@H]2CC[C@@]4(C)[C@H](c5ccoc5)OC(=O)[C@H]5O[C@]54[C@]2(C)C(=O)C[C@@H]13 | inactive | inactive | inactive | inactive | inactive | inactive | 13.3 µM (active) | – | – | inactive | – | – | –
c1ccc(-c2nn[nH]n2)cc1 | inactive | inactive | inactive | – | inactive | inactive | inactive | inactive | inactive | inactive | – | – | –
c1ccc(B(c2ccccc2)c2ccccc2)cc1 | inactive | inactive | inactive | inactive | inactive | 30.9 µM [activator] (active) | 34.3 µM (active) | – | inactive | inactive | – | – | –
